The record followed here is ChEMBL document CHEMBL3433997, “St. Jude Leishmania screening dataset” (2016).

Type in all cases: functional
In assay [1] the target is Solute carrier family 2, facilitated glucose transporter member 1 (Homo sapiens) (UniProt P11166). The assay is described as follows: ST_JUDE_LEISH: Cytotoxicity at 2uM final concentration against transgenic Leishmania Mexicana promastigotes LmGLUT1 that are glucose transport deficient and complemented with the human glucose transporter GLUT1. Activity is measured by DNA content using SYBR green in vitro.
Solute carrier family 2, facilitated glucose transporter member 1 (Homo sapiens), sequence (P11166 whole entry): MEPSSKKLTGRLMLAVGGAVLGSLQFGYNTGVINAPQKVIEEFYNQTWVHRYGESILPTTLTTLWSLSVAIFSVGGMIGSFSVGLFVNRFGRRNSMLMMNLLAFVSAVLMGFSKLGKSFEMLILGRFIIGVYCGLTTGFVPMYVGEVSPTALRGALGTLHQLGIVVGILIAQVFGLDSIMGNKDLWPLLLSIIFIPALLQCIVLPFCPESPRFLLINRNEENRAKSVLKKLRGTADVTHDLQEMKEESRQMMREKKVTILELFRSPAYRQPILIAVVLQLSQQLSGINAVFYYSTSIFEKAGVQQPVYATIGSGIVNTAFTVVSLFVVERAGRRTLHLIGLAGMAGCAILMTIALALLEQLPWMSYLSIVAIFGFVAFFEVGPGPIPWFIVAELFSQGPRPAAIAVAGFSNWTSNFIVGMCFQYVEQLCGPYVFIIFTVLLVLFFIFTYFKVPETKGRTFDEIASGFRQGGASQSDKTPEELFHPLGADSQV

Assay [2] concerns the target Hexose transporter 1 (Plasmodium falciparum) (UniProt O97467). The assay is described as follows: ST_JUDE_LEISH: Cytotoxicity at 2uM final concentration against transgenic Leishmania Mexicana promastigotes LmPfHT that are glucose transport deficient and complemented with the Plasmodium falciparum hexose transporter. Activity is measured by DNA content using SYBR green in vitro.

Assay [3] has as its target Glucose transporter (Leishmania mexicana) (UniProt O61059). The assay is described as follows: ST_JUDE_LEISH: Cytotoxicity at 2uM final concentration against transgenic Leishmania Mexicana promastigotes LmGT2 that are glucose transport deficient and complemented with the L. Mexicana glucose transporter 2. Activity is measured by DNA content using SYBR green in vitro.

On to `N#Cc1cc(N(CCCOc2cccc(OC(F)(F)F)c2)Cc2ccccc2C(F)(F)F)ccc1C(F)(F)F`, for which the figures for the inhibition in assay [1], in assay [2] and in assay [3] were -0.77%, -0.39% and 0.94%, respectively.

As for `Cc1cc(NCCC(=O)Nc2ccccc2)nc(NCCOc2ccccc2)n1`, the inhibition (as a rule, the change of the read-out against control, counted positive when it falls) in assay [1] was -0.01%; in assay [2] it was -0.67%; in assay [3], -1.58%.

With `CCC(C)NS(=O)(=O)c1ccc2nc(Nc3ccc(C)cc3)n([C@H](C)C(C)(C)C)c2c1` (some centres undefined), the inhibition is 2.68% in assay [1], 0.25% in assay [2] and -0.82% in assay [3].

For `Cc1nc2cc(/C=C/C(=O)NC3CCC(CCN4CCc5ccc(C#N)cc5CC4)CC3)ccc2[nH]1` (centres undefined), the inhibition in assay [1] worked out at 3.09%; in assay [2] it was 2.24%; in assay [3] it was 3.19%.

Consider `O=C(NCc1cccc2ccccc12)C1CCCN(C(=O)c2ccc(O)c(-c3ccc(Cl)c(Cl)c3)c2)C1` (centres undefined), for which the figures for the inhibition in assay [1], in assay [2] and in assay [3] were 1.68%, 1.11% and 1.88%, respectively.

Take `COc1ccc2nc3cc(Cl)ccc3c(NCCN3CCN(C)CC3)c2c1`: the inhibition in assay [1] stood at 4.56%; in assay [2] it was 3.95%; in assay [3] it was 3.79%.

Take `Cc1cc(N2Cc3ccccc3C2)nc(Nc2ccc(S(=O)(=O)N3CCOCC3)cc2)n1`: the inhibition came out at 1.54% in assay [1], 2% in assay [2] and 1.21% in assay [3].

As to `Cc1cc(NC(=O)Nc2ccc(Oc3ccccc3)cc2)c2ccccc2n1`, the inhibition in assay [1] is 0.26%; in assay [2], 1.44%; in assay [3], -0.34%.

On to `O=C(N[C@@H](Cc1ccccc1)[C@H](O)CNCCC(F)(F)F)c1cccc(OCC2CC2)c1`, for which the inhibition was -0.59% in assay [1], -0.22% in assay [2] and 0.56% in assay [3].

For `O=C(Nc1ccc(C(F)(F)F)cc1)Nc1cccc([N+](=O)[O-])c1`, the results for the inhibition in assay [1], in assay [2] and in assay [3] were 2.81%, 2.48% and 3.51%, respectively.

`CCOc1ccc2[nH]c(C)cc(=NN=Cc3ccncc3)c2c1`: the inhibition in assay [1] was 0.75%; in assay [2], 0.8%; in assay [3] it was -2.05%.

`CCCC(C)NC(=O)[C@H]1CNCCN1C(=O)CCCc1ccccc1` (some centres undefined): the inhibition in assay [1] is 8.59%; in assay [2], 7.9%; in assay [3], 3.67%.

Consider `CC(C)COc1ccc(Cl)cc1Cc1ccc(-c2nc3c(F)cccc3[nH]2)o1`, for which the inhibition in assay [1] turned out to be 0.36%; in assay [2] it was 0.7%; in assay [3], 2.89%.

Turning to `Cc1ccc(CNC(=O)[C@H](CCCN)Nc2nc(Nc3ccccc3)ncc2C)cc1`, the figures for the inhibition in assay [1], in assay [2] and in assay [3] were 1.37%, 0.93% and 1.15%, respectively.

As for `Cc1ccccc1Cn1c(CN2CCC(C(=O)NC3CC3)CC2)cc2ccccc21`, the results for the inhibition in assay [1], in assay [2] and in assay [3] were 2.57%, 1.99% and 5.38%, respectively.

For the compound `COc1cc(NCCCNCc2cn(Cc3cc(Br)cc(Br)c3)c3ccccc23)nc2ccccc12`, the inhibition in assay [1] was 4.87%; in assay [2], 1.54%; in assay [3] it was 2.54%.

Regarding `O=C(C=Cc1ccccc1)Nc1ccc(C#CC=Cc2ccc(NC(=O)C=Cc3ccccc3)cc2)cc1`, the inhibition turned out to be 2.7% in assay [1], 2.84% in assay [2] and 2.16% in assay [3].

For the compound `O=C(Cc1c[nH]cn1)Nc1ccc(-c2ccc(-c3nc4cc(C(F)(F)F)ccc4[nH]3)s2)cc1`, the values for the inhibition in assay [1], in assay [2] and in assay [3] were -0.37%, -0.36% and -0.01%, respectively.

For `Cc1cn(CC(=O)Nc2cccc(-c3cccc(-c4nc5cccc(C)c5[nH]4)c3)c2)c(=O)[nH]c1=O`, the inhibition in assay [1] worked out at 4.43%; in assay [2] it was 3.47%; in assay [3], 5.03%.

For the compound `O=C(Nc1cccc(-c2cccc(-c3nc4cc(C(F)(F)F)ccc4[nH]3)c2)c1)c1ccc(=O)[nH]n1`, the inhibition is 10.7% in assay [1], 9.47% in assay [2] and 9.62% in assay [3].

On to `CC(C)CN(c1nc(C(=O)NNC(=O)[C@H](CC2CC2)NC(=O)c2cc3cc(OCCN4CCCCC4)ccc3o2)cs1)C1CC1`, for which the inhibition is -3.13% in assay [1], 0.58% in assay [2] and 0.46% in assay [3].

For `Cn1cncc1C(=O)Nc1cccc(-c2ccc(-c3nc4ccccc4[nH]3)cc2)c1`, the inhibition in assay [1] is -2.56%; in assay [2] it was -2.33%; in assay [3] it was -0.9%.

With `CCc1c(CCNCCCC(C)CCNCCc2ccc(OC)c(OC)c2CC)ccc(OC)c1OC` (centres undefined), the inhibition in assay [1] stood at 1.96%; in assay [2] it was 4.93%; in assay [3], 1.22%.

For `CCN(CC)CCN(CCCc1ccc(-c2ccc(C(F)(F)F)cc2)cc1)C(=O)Cn1c(CCc2cccc(F)c2F)nc(=O)c2c1CCC2`, the inhibition in assay [1] is -2.04%; in assay [2] it was -0.48%; in assay [3], 6.62%.

Regarding `COc1cccc2c(NN=Cc3ccccc3F)ccnc12`, the results for the inhibition in assay [1], in assay [2] and in assay [3] were 7.43%, 7.62% and 2.85%, respectively.

For the compound `CCOc1cccc(C2c3c(oc4ccccc4c3=O)C(=O)N2CCN(CC)CC)c1` (centres undefined), the inhibition is 4.85% in assay [1], 2.93% in assay [2] and 3.34% in assay [3].

Take `Cc1ccc(Nc2nc(C)cc(NC3CC3)n2)cc1`: the inhibition in assay [1] is 8.73%; in assay [2], 6.75%; in assay [3], 7%.

On to `COc1cc(Cc2cnc(N)nc2N)ccc1OCc1csc(-c2ccc(Cl)cc2)n1`, for which the results for the inhibition in assay [1], in assay [2] and in assay [3] were 10%, 11.7% and 9.8%, respectively.

Regarding `Cc1cc(NCCC(=O)Nc2ccccc2)nc(NCCc2ccccc2)n1`, the results for the inhibition in assay [1], in assay [2] and in assay [3] were 3.62%, 1.77% and 0.45%, respectively.

On to `Cc1ccc(-c2cc(C(=O)Nc3ccc(S(=O)(=O)N4CCCCC4)cc3)[nH]n2)c(O)c1`, for which the results for the inhibition in assay [1], in assay [2] and in assay [3] were 0.86%, 1.9% and -0.53%, respectively.

Regarding `Cc1c(N)ccc2[nH]c(-c3ccc(N)cc3)nc12`, the inhibition worked out at 3.21% in assay [1], 4.3% in assay [2] and 2.89% in assay [3].

Consider `CCNC(=O)N1CCN(c2nc(-c3ccccc3)nc(COC)c2Cc2ccc(C)cc2)CC1`, for which the inhibition in assay [1] is 4.13%; in assay [2], -1.41%; in assay [3], 3.78%.

Regarding `CN(C)CCCOc1ccc(CCCCc2ccc(Cl)cc2C(=O)c2ccccc2)cc1`, the inhibition came to 13.3% in assay [1], 10.2% in assay [2] and 7.71% in assay [3].
